Results: PubChem BioAssay (NCATS)
Inconclusive results are not listed. The source made the active and inactive calls. Calls follow the shape of the dose curve; as a rule, active = well fitted curve in the direction sought with a large enough effect; inconclusive = small, poorly fitted or top-dose-only effect, or another doubt; inactive = no such curve, though single readings can be large; an effect the other way counts as inactive or inconclusive. Where a SMILES comes first, the peptide text is derived from it.

Key:
[1] = system: CRL-7250; assay: Cytotoxic Profiling of Annotated Libraries Using Quantitative High-Throughput Screening (AID 1296008); details: Five cell lines viability, CellTiter-Glo ATP luminescence, 48-72 h; max response: active compounds read low; also: nearly all actives have a fitted effect of over 60% in size; as to max response: % is scaled to controls: 0 for no effect and ±100 for the full control effect
Procedure, shortened: (§1)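 Cytotoxicity was measured as CellTiter-Glo ATP luminescence, read after 10 min at room temperature. Compound treatment of the cells lasted 48 or 72 hr at 37 degrees Celsius in a qHTS format.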

[2] = system: HEK293; assay: as above; details: Five cell lines viability, CellTiter-Glo ATP luminescence, 48-72 h; max response: active compounds read low
Procedure, shortened: as §1

[3] = system: HaCat; assay: as above; details: Five cell lines viability, CellTiter-Glo ATP luminescence, 48-72 h; max response: active compounds read low
Procedure, shortened: as §1

[4] = system: KB-3-1; assay: as above; details: Five cell lines viability, CellTiter-Glo ATP luminescence, 48-72 h; max response: active compounds read low
Procedure, shortened: as §1

[5] = system: NIH3T3; assay: as above; details: Five cell lines viability, CellTiter-Glo ATP luminescence, 48-72 h; max response: active compounds read low
Procedure, shortened: as §1

[6] = system: HEK293T; assay: qHTS assay to identify novel small-molecules to repurpose for Merkel cell carcinoma treatment (AID 1296009); details: MCC and control cell lines, CellTiter-Glo viability, 72 h; at 44.8 µM (top of the series) unless noted; also: nearly all actives have a fitted effect of over 60% in size
Procedure, shortened: (§2)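 After compound transfer in DMSO, plates were kept 72 hr at 37 degree celsius. Luminescent ATP signal from CellTiter-Glo served as viability measure, normalized against DMSO and no-cell controls.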

[7] = system: C33A; assay: Primary qHTS to identify gynecologic anti-cancer compounds using libraries of approved drugs and bioactive compounds (AID 1345084); details: Gynecologic cancer cell panel viability, ATPlite luminescence, 48 h; series mostly up to 57.5 µM; also: nearly all actives have a fitted effect of over 55% in size; also: potency is read from the fitted curve at half-maximal effect; as to activity change, negative = cytotoxicity: % is scaled to controls: 0 for no effect and ±100 for the full control effect
Procedure, shortened: (§3)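 Luminescence from the ATPlite ATP-monitoring reagent indicates viable cell number; lower signal means cytotoxicity. Cells received compound 16 h after seeding and were exposed for 48 h across five concentrations.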

[8] = system: CASKI; assay: as above; details: Gynecologic cancer cell panel viability, ATPlite luminescence, 48 h; series mostly up to 57.5 µM
Procedure, shortened: as §3

[9] = system: Es-2; assay: as above; details: Gynecologic cancer cell panel viability, ATPlite luminescence, 48 h; series mostly up to 57.5 µM
Procedure, shortened: as §3

[10] = system: HeLa; assay: as above; details: Gynecologic cancer cell panel viability, ATPlite luminescence, 48 h; series mostly up to 57.5 µM
Procedure, shortened: as §3

[11] = system: Hek293T; assay: as above; details: Gynecologic cancer cell panel viability, ATPlite luminescence, 48 h, control line for the selectivity index; series mostly up to 57.5 µM
Procedure, shortened: as §3

[12] = system: JEG-3; assay: as above; details: Gynecologic cancer cell panel viability, ATPlite luminescence, 48 h; series mostly up to 57.5 µM
Procedure, shortened: as §3

[13] = system: OV90; assay: as above; details: Gynecologic cancer cell panel viability, ATPlite luminescence, 48 h; series mostly up to 57.5 µM
Procedure, shortened: as §3

[14] = system: PA-1; assay: as above; details: Gynecologic cancer cell panel viability, ATPlite luminescence, 48 h; series mostly up to 57.5 µM
Procedure, shortened: as §3

[15] = system: CAOV3; assay: as above; details: Gynecologic cancer cell panel viability, ATPlite luminescence, 48 h; series mostly up to 57.5 µM
Procedure, shortened: as §3

[16] = system: NIH3T3; assay: qHTS assay to identify novel small-molecules to repurpose for Merkel cell carcinoma treatment (AID 1296009); details: MCC and control cell lines, CellTiter-Glo viability, 72 h; at 44.8 µM (top of the series) unless noted; also: nearly all actives have a fitted effect of over 60% in size
Procedure, shortened: as §2

CC1(C)OC(=O)CC(O)C2(C)C1CC(=O)C1(C)C2C(O)CC2(C)C(c3ccoc3)OC(=O)C3OC321 (centres undefined)
inactive: max response [1] -14.5% | outcome [2] | max response [3] -9.13% | outcome [4] | max response [5] -11.7% | outcome [6] inactive [at 17.4 µM] | Potency [7] | outcome [8] | Potency [9] | Potency [10] | Potency [11] | Potency [12] | Potency [13] | Potency [14]

COC(=O)[C@H](Cc1ccc([N+](=O)[O-])cc1)NC(=O)c1cccc2ccccc12
inactive: max response [1] -4.16% | outcome [2] | max response [3] -4.67% | outcome [4] | max response [5] -1.76% | outcome [6] | Potency [7] | outcome [8] | Potency [9] | Potency [10] | Potency [11] | Potency [12] | Potency [13] | Potency [14]

CC(C)C1CCC(CO)=CC1/C=C(\CO)C(=O)OCC1(O)CCC(C(C)C)C2C=C(C(=O)O)COC(=O)C21 (centres undefined)
inactive: outcome [1] | outcome [2] | max response [3] -2.47% | outcome [4] | max response [5] -0.853% | outcome [6] inactive [at 17.4 µM] | Potency [7] | outcome [8] | Potency [9] | Potency [10] | Potency [11] | Potency [12] | Potency [13] | Potency [14]

COC(=O)C1C(O)CCC2CN3CCc4c([nH]c5ccccc45)C3CC21 (centres undefined)
inactive: max response [1] 2.68% | outcome [2] | max response [3] -7.68% | max response [4] 9.41% | max response [5] -7.25% | outcome [6] | Potency [7] | Potency [15] | Potency [9] | Potency [10] | Potency [11] | Potency [12] | Potency [13] | Potency [14]

C[C@@H]1[C@H]2[C@H](O[C@@H]3O[C@H](CO)[C@@H](O)[C@H](O)[C@H]3O)OC=C(C(=O)O)[C@H]2C[C@@H]1OC(=O)/C=C/c1ccc(O)cc1
inactive: max response [1] -1.73% | outcome [2] | max response [3] -1.65% | max response [4] 7.88% | max response [5] 1.42% | outcome [6] inactive [at 17.4 µM] | Potency [7] | Potency [15] | outcome [8] | Potency [9] | Potency [10] | Potency [11] | Potency [12] | Potency [13] | Potency [14]

COc1cc(/C=C/C(=O)O[C@H]2C[C@@H]3C(C(=O)O)=CO[C@@H](O[C@@H]4O[C@H](CO)[C@@H](O)[C@H](O)[C@H]4O)[C@@H]3[C@H]2C)ccc1O
inactive: outcome [1] | outcome [2] | max response [3] 3.27% | outcome [4] | max response [5] 1.34% | outcome [6] inactive [at 17.4 µM] | Potency [7] | outcome [8] | Potency [9] | Potency [10] | Potency [11] | Potency [12] | Potency [13] | Potency [14]

O=C1NC(=O)/C(=C/c2cccc(C(F)(F)F)c2)S1
inactive: outcome [1] | outcome [2] | max response [3] 3.45% | max response [4] -2.21% | max response [5] 4.34% | outcome [6] | Potency [7] | Potency [15] | outcome [8] | Potency [9] | Potency [10] | Potency [11] | Potency [12] | Potency [13] | Potency [14]

O=C(/C=C/c1ccc(O)c(O)c1)O[C@H]1[C@H](OC2CCCCC2O)O[C@H](CO)[C@@H](O)[C@@H]1O (some centres undefined)
active: Potency [10] 11.2 µM
inactive: max response [1] -3.22% | max response [2] -0.453% | max response [3] -16.7% | max response [4] -3.21% | outcome [5] | outcome [16] inactive [at 17.4 µM] | Potency [7] | Potency [15] | outcome [8] | Potency [9] | Potency [11] | Potency [12] | Potency [13]

CC(C)=C1C[C@@]2(C)C(=CC1=O)CC[C@@H](O)[C@@H]2C
inactive: max response [1] -13.6% | outcome [2] | max response [3] -1.2% | max response [4] 3.47% | max response [5] -19.7% | outcome [6] | Potency [7] | outcome [8] | Potency [9] | Potency [10] | Potency [11] | Potency [12] | Potency [13] | Potency [14]

C/C=C(/C)C(=O)OC1C(OC(C)=O)C23C(O)OC4(CCC5C6(C)CCC(OC7OC(C(=O)O)C(O)C(OC8OC(CO)C(O)C(O)C8OC8OC(C)C(O)C(O)C8OC8OCC(O)C(O)C8O)C7OC7OC(CO)C(O)C(O)C7O)C(C)(C)C6CCC5(C)C4(C)CC2OC(C)=O)C3CC1(C)C (centres undefined)
inactive: max response [1] 1.39% | outcome [2] | max response [3] 1.22% | max response [4] 4.58% | max response [5] -12.1% | outcome [6] inactive [at 9.27 µM] | activity change, negative = cytotoxicity [7] 8.72% [at 6.55 µM] | activity change, negative = cytotoxicity [15] 8.69% [at 6.55 µM] | activity change, negative = cytotoxicity [8] 1.53% [at 6.55 µM] | activity change, negative = cytotoxicity [9] 1.17% [at 6.55 µM] | activity change, negative = cytotoxicity [10] -3.79% [at 6.55 µM] | activity change, negative = cytotoxicity [11] -2.54% [at 6.55 µM] | activity change, negative = cytotoxicity [12] 2.12% [at 6.55 µM] | activity change, negative = cytotoxicity [13] 3.74% [at 6.55 µM] | activity change, negative = cytotoxicity [14] -0.0173% [at 6.55 µM]

O=C(/C=C/c1ccc(O)cc1)OC[C@H]1O[C@H](O[C@@]2(CO)O[C@@H](CO)[C@H](O)[C@H]2O)[C@H](O)[C@@H](O)[C@@H]1O
inactive: outcome [1] | outcome [2] | max response [3] 1.8% | outcome [4] | max response [5] -0.438% | outcome [6] inactive [at 17.4 µM] | Potency [7] | outcome [8] | Potency [9] | Potency [10] | Potency [11] | Potency [12] | Potency [13] | Potency [14]

COc1cc(C(CO)CO[C@@H]2O[C@H](CO)[C@@H](O)[C@H](O)[C@H]2O)ccc1O (some centres undefined)
inactive: max response [1] -15.6% | outcome [2] | max response [3] -35.5% | max response [4] 5.97% | max response [5] -7.99% | outcome [6] | Potency [7] | Potency [9] | Potency [10] | Potency [11] | Potency [12] | Potency [13] | Potency [14]

CC(=O)NC(Cc1ccccc1)C(=O)NC(C(=O)O)C(C)C (stereo not drawn) (Ac-Phe-Val-OH; configuration not given here)
inactive: max response [1] -0.555% | outcome [2] | max response [3] -2.09% | max response [4] 4.23% | max response [5] 4.03% | outcome [6] | Potency [7] | Potency [15] | Potency [9] | Potency [10] | Potency [11] | Potency [12] | Potency [13] | Potency [14]
